# “And” between values parts separate entries of the source, which are not always exact repeats. Equal values may be shown once. Inconclusive results are not listed. Some structures have more than one record in an assay (separate samples or runs), and their calls can disagree. The source made the active and inactive calls. Calls follow the shape of the dose curve; as a rule, active = well fitted curve in the direction sought with a large enough effect; inconclusive = small, poorly fitted or top-dose-only effect, or another doubt; inactive = no such curve, though single readings can be large; an effect the other way counts as inactive or inconclusive.
# How the values were obtained:
# [1] = qHTS assay for measurement of the activity of small molecule inhibitors on Zika virus induced Caspase-3 activity in human iPSC derived neural progenitor cells (hNPCs) (AID 1224857); also: nearly all actives have a fitted effect of over 65% in size
# Procedure, shortened: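 Pretreat hNPCs with compound 1 h; infect ZIKV 2 FFU/cell; 6 h 37 C, 5% CO2; Caspase-Glo 3/7, 30 min RT; luminescence; normalize to no-virus and virus-only wells.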
# [2] = qHTS assay for measurement of the activity of small molecule inhibitors on Zika virus induced Caspase-3 activity in human astrocytoma cells (AID 1224859)
# Procedure, shortened: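 Human SNB-19 astrocytoma cells in RPMI 1640 with 10% FBS receive compound one hour ahead of Zika virus at 2 FFU/cell. After 6 h infection, caspase-3/7 activity is detected by Caspase-Glo luminescence.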
# [3] = qHTS Screen of the MIPE 4.0 Collection Against Ewings Sarcoma (RDES) (AID 1259252); also: nearly all actives have a fitted effect of over 35% in size; also: potency is read from the fitted curve at half-maximal effect
# Procedure, shortened: (§1)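 Compound titrations go onto adherent log-phase cells 4 h after seeding, incubate 48 h at 37C, then CellTiter-Glo luminescence reports viability relative to DMSO and cell-free controls.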
# [4] = qHTS Screen of the MIPE 4.0 Collection Against Ewings Sarcoma (TC71) (AID 1259253); also: nearly all actives have a fitted effect of over 40% in size; also: potency is read from the fitted curve at half-maximal effect
# Procedure, shortened: as §1
# [5] = qHTS Screen of the MIPE 4.0 Collection Against Ewings Sarcoma (EW8) (AID 1259255); also: nearly all actives have a fitted effect of over 35% in size; also: potency is read from the fitted curve at half-maximal effect
# Procedure, shortened: as §1
# [6] = qHTS Screen of the MIPE 4.0 Collection Against Ewings Sarcoma (TC32) (AID 1259256); also: nearly all actives have a fitted effect of over 45% in size; also: potency is read from the fitted curve at half-maximal effect
# Procedure, shortened: as §1
# [7] = Identifying Small Molecule Inhibitors of Pancreatic Cancer Stem Cells (SN12C, Adherent) (AID 1259358);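 also: cell survival measured after 48 h of compound exposure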; also: potency is read from the fitted curve at half-maximal effect
# Procedure, shortened: (§2)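 Viability is scored by CellTiter-Glo luminescence 48 h after dosing, expressed as percent activity against vehicle and no-cell references. Spheroid formats rely on cells cultured 14 days in stem cell media beforehand.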
# [8] = Identifying Small Molecule Inhibitors of Pancreatic Cancer Stem Cells (SN12C, Spheroid) (AID 1259360); conditions: Potency: SN12C spheroid viability; also: potency is read from the fitted curve at half-maximal effect
# Procedure, shortened: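 Endpoint: ATP-based luminescence, 48 h drug exposure. Bortezomib at 9.2 uM final as full-kill control; DMSO vehicle as negative control; activity normalized between vehicle and cell-free wells.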
# [9] = P-glycoprotein substrates identified in KB-8-5-11 adenocarcinoma cell line, qHTS therapeutic library screen (AID 1346987); also: nearly all actives have a fitted effect of over 65% in size; also: potency is read from the fitted curve at half-maximal effect
# Procedure, shortened: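 In this qHTS, P-gp-rich KB-8-5-11 cells received library compounds across a concentration range. Viability was quantified by luminescence after 72 h at 37 degree C.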
# [10] = Identifying Small Molecule Inhibitors of Pancreatic Cancer Stem Cells (A278, Adherent) (AID 1259361);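 also: viability read after 48 h compound exposure; nearly all actives have a fitted effect of over 35% in size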
# Procedure, shortened: as §2
# [11] = NS1 protein of Zika virus - qHTS assay to identify small molecule inhibitors in human HEK 293 cells (AID 1347053); also: nearly all actives have a fitted effect of over 55% in size; also: potency is read from the fitted curve at half-maximal effect
# Procedure, shortened: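 In this cell-based screen, HEK 293 cultures received compound for one hour before Zika MR766 at MOI = 0.5. NS1 was quantified 24 hours later by TR-FRET, normalized to virus-free wells and infected wells.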
# [12] = P-glycoprotein substrates identified in KB-3-1 adenocarcinoma cell line, qHTS therapeutic library screen (AID 1346986); also: nearly all actives have a fitted effect of over 60% in size
# Procedure, shortened: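 Using luminescence to quantify ATP, parental and P-gp-overexpressing KB cells were compared after 72 h compound titration. KB-8-5-11 was also run with the P-gp inhibitor tariquidar.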
SMILES,Potency [1],Potency [2],Potency [3],Potency [4],Potency [5],Potency [6],Potency [7],Potency [8],Potency [9],IC50 (viability decrease) [10],Potency [11],Potency [12]
COc1ccc2c(c1)CC[C@@H](CN(C)CC(=O)O)[C@H]2c1ccccc1,inactive,inactive,2.35 µM (active),3.72 µM (active),2.35 µM (active),2.35 µM (active),inactive,inactive,1.66 µM (active) and inactive,–,–,–
Nc1nc(-c2nn(Cc3ccccc3F)c3ncccc23)nc(N)c1N1CCOCC1,inactive,inactive,inactive,inactive,inactive,inactive,inactive,inactive,inactive,inactive,inactive,–
CCCCN1CCC(CNC(=O)c2c3n(c4ccccc24)CCCO3)CC1,inactive,inactive,8.33 µM (active),9.35 µM (active),14.8 µM (active),13.2 µM (active),inactive,inactive,–,inactive,–,–
O=C(O)[C@H](Cc1c[nH]c2ccccc12)N1C(=O)c2ccccc2C1=O,inactive,inactive,inactive,inactive,inactive,inactive,inactive,inactive,inactive,–,inactive,–
Cc1cnc(Nc2ccc(F)cc2Cl)nc1-c1c[nH]c(C(=O)N[C@H](CO)c2cccc(Cl)c2)c1,inactive,inactive,20.9 µM (active),18.7 µM (active),20.9 µM (active),23.5 µM (active),13.2 µM (active),23.5 µM (active),23.5 µM (active),11.8 µM (active),–,–
Cc1ccc(S(=O)(=O)Nc2cc(Cl)ccc2C(=O)Nc2nc(-c3ccccc3)cs2)cc1,inactive,inactive,10.5 µM (active),13.2 µM (active),16.6 µM (active),14.8 µM (active),2.64 µM (active),–,–,3.72 µM (active),–,–
CC(C)c1ccccc1Cc1cc(C(=O)Nc2ccc(S(=O)(=O)c3ccccc3C(C)(C)C)cc2)c(O)c(O)c1O,inactive,inactive,7.43 µM (active),7.43 µM (active),8.33 µM (active),8.33 µM (active),inactive,inactive,9.35 µM (active),–,–,–
CC(=O)Nc1sc2c(c1-c1nc3ccccc3s1)CNC2,inactive,inactive,16.6 µM (active),14.8 µM (active),16.6 µM (active),13.2 µM (active),inactive,–,16.6 µM (active) and 13 µM (active),–,inactive,–
C=CC(=O)Nc1cccc(Oc2nc(Nc3ccc(N4CCN(C)CC4)cc3OC)ncc2Cl)c1,inactive,inactive,0.0187 µM (active),0.0074 µM (active),0.0209 µM (active),0.0148 µM (active),23.5 µM (active),–,inactive and 20.6 µM (active),–,33.2 µM (active),–
O=C(C=Cc1cccc(S(=O)(=O)Nc2ccccc2)c1)NO,inactive,inactive,2.15 µM (active),2.7 µM (active),1.52 µM (active),1.91 µM (active),20.9 µM (active),–,10.8 µM (active),4.69 µM (active),–,–
CC=C1NC(=O)[C@H]2CSSCCC=C[C@H](CC(=O)N[C@H](C(C)C)C(=O)N2)OC(=O)[C@H](C(C)C)NC1=O,inactive,inactive,0.0148 µM (active),0.0209 µM (active),0.0187 µM (active),0.0148 µM (active),0.0053 µM (active),0.0053 µM (active),8.33 µM (active),0.0053 µM (active),4.18 µM (active),–
CCCCc1nc2cc(C=CC(=O)NO)ccc2n1CCN(CC)CC,inactive,inactive,0.187 µM (active),0.372 µM (active),0.469 µM (active),0.0935 µM (active),2.96 µM (active),–,7.43 µM (active),1.18 µM (active),inactive,–
COc1cc(C(C)C)c2c(c1)S(=O)(=O)N(COc1cc(=O)n3cccc(OCCN4CCCCC4)c3n1)C2=O,inactive,inactive,10.5 µM (active),18.7 µM (active),26.4 µM (active),20.9 µM (active),inactive,inactive,inactive,–,–,inactive
N#Cc1c(O)c2c(-c3ccc(-c4ccccc4O)cc3)csc2[nH]c1=O,inactive,inactive,14.8 µM (active),18.7 µM (active),20.9 µM (active),23.5 µM (active),inactive,–,inactive,inactive,inactive,inactive

# — PubChem BioAssay (NCATS)
